# In PubChem BioAssay (EPA / NIEHS):
# Results filed as inconclusive are left out. The source made the active and inactive calls. Rule for the calls, unless noted: active = hit-call score of the fitted dose curve at least 0.9, where 1 is the maximum; inactive = score below 0.9.
# Legend:
# [1] = biological target: Bile acid receptor (Homo sapiens) (UniProt Q96RI1); assay: OT_FXR_FXRSRC1_0480: Odyssey Thera (OT) 8-hour HEK293T Protein-Complementation Assay for Farnesoid X receptor/SRC-1 Co-activator (AID 2283383; active = hit-call score of the fitted dose curve at least 0.9, where 1 is the maximum)
# How it was run: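 Human kidney HEK293T cells carried FXR/SRC-1 fragment-complementation constructs. Compounds were added and incubated 8 h. Reporter reassembly upon receptor–co-activator interaction was then quantified by fluorescence, with curves fitted in the positive direction relative to DMSO.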
# [2] = biological target: Retinoic acid receptor RXR-alpha (Homo sapiens) (UniProt P19793); assay: OT_NURR1_NURR1RXRa_1440: Odyssey Thera (OT) 24-hour HEK293T Protein Complementation Assay for Nurr1/retinoid X receptor (RXR) (AID 2283386; active = hit-call score of the fitted dose curve at least 0.9, where 1 is the maximum)
# How it was run: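 Interaction of Nurr1 with RXRα brings fused reporter fragments together in human HEK293T cells, restoring a functional reporter. Fluorescence intensity is measured 24 h after chemical treatment, and values are analysed in the positive direction against DMSO.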
# [3] = biological target: Peroxisome proliferator-activated receptor gamma (Homo sapiens) (UniProt P37231); assay: OT_PPARg_PPARgSRC1_0480: Odyssey Thera (OT) 8-hour Protein-Complementation Assay for Peroxisome Proliferator-activated Receptor Gamma / SRC-1 Co-activator (AID 2283387; active = hit-call score of the fitted dose curve at least 0.9, where 1 is the maximum)
# How it was run: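 Protein-fragment complementation of split Venus YFP reports PPARg/SRC-1 interaction in HEK293T (transfected 48 h before treatment), exposed 8 h. Readout: N/C fluorescence ratio at 488 nm from imaging, Draq5 for segmentation, positive fit relative to DMSO.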
# [4] = biological target: Retinoic acid receptor RXR-alpha (Homo sapiens) (UniProt P19793); assay: OT_NURR1_NURR1RXRa_0480: Odyssey Thera (OT) 8-hour HEK293T Protein Complementation Assay for Nurr1/retinoid X receptor (RXR) (AID 2283385; active = hit-call score of the fitted dose curve at least 0.9, where 1 is the maximum)
# How it was run: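 8 h compound exposure, HEK293T; Nurr1/RXRα fragment complementation; fluorescence intensity; positive fitting direction vs DMSO baseline.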
# [5] = CEETOX_H295R_11DCORT: CeeTox H295R High-throughput Steroidogenesis Assay for 11-Deoxycortisol (11DCORT) (AID 2283432); details: actives raise or lower the signal;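 for AC50: 11-deoxycortisol secreted into the medium measured by LC-MS/MS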
# How it was run: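 Human adrenal H295R cells were prestimulated with 10 uM forskolin for 48 h, then exposed to test chemical (0.1% DMSO final) for 48 h. Medium 11-deoxycortisol was quantified by MTBE extraction and HPLC-MS/MS; bidirectional fitting relative to DMSO.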
# [6] = CEETOX_H295R_OHPREG: CeeTox H295R High-throughput Steroidogenesis Assay for OH-Pregnenolone (OHPREG) (AID 2283434); details: actives raise or lower the signal
# How it was run: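 Hormone levels in spent medium were measured by tandem mass spectrometry following liquid-liquid extraction. Cells (H295R) had been forskolin-stimulated (10 uM, 48 h) before a 48 h chemical exposure at 0.1% DMSO, with activity fitted in both directions against DMSO.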
# [7] = CEETOX_H295R_OHPROG: CeeTox H295R High-throughput Steroidogenesis Assay for OH-Progesterone (OHPROG) (AID 2283435); details: actives raise or lower the signal;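 for AC50: 17alpha-hydroxyprogesterone secreted into medium measured by HPLC-MS/MS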
# How it was run: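 H295R, 10 uM forskolin prestim 48 h; cmpd in 0.1% DMSO 48 h; medium MTBE-extracted, HPLC-MS/MS for OH-progesterone; 7-pt std curve; bidirectional fit vs DMSO; MTT viability, chemicals diluted until viability >/=70%.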
# [8] = CEETOX_H295R_ANDR: CeeTox H295R High-throughput Steroidogenesis Assay for Androstenedione (ANDR) (AID 2283436); details: actives raise or lower the signal
# How it was run: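 Read-out is androstenedione secreted into medium, measured by tandem mass spectrometry after liquid-liquid extraction. Cells were H295R, dosed for 48 h per modified OECD 456; activity fitted in both directions relative to DMSO.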
# [9] = CEETOX_H295R_CORTISOL: CeeTox H295R High-throughput Steroidogenesis Assay for Cortisol (AID 2283438); details: actives raise or lower the signal;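 note: cortisol secreted into medium quantified by LC-MS/MS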
# How it was run: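 Forskolin 10 uM 48 h prestim → test cmpd in DMSO (0.1% final) 48 h → medium MTBE-extracted → LC-MS/MS cortisol vs 7-pt std curve. Gain/loss of signal fitted vs DMSO. MTT viability in same wells.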
# [10] = CEETOX_H295R_DOC: CeeTox H295R High-throughput Steroidogenesis Assay for DOC (AID 2283439); details: actives raise or lower the signal
# How it was run: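 Readout: 11-deoxycorticosterone in culture medium by reverse-phase C18 HPLC with ESI+ tandem MS after MTBE extraction. Cells: H295R, forskolin-primed (10 uM, 48 h), chemical-treated 48 h; DMSO 0.1% final. Activity fitted bidirectionally versus DMSO.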
# [11] = CEETOX_H295R_PROG: CeeTox H295R High-throughput Steroidogenesis Assay for Progesterone (PROG) (AID 2283442); details: actives raise or lower the signal;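 for AC50: human H295R adrenal cells primed with 10 µM forskolin before dosing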
# How it was run: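 H295R human adrenal cells were prestimulated with 10 uM forskolin for 48 h, then exposed to test chemical (0.1% DMSO final) for 48 h. Medium progesterone was MTBE-extracted and quantified by HPLC-MS/MS, with bidirectional fitting against DMSO.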
# [12] = CEETOX_H295R_ESTRADIOL: CeeTox H295R High-throughput Steroidogenesis Assay for Estradiol (AID 2283440); details: actives raise or lower the signal;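 note: estradiol secreted into medium quantified by LC-MS/MS after dansyl derivatisation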
# How it was run: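 H295R adrenocortical cells were prestimulated with 10 uM forskolin for 48 h, then exposed to test chemical in 0.1% DMSO for 48 h. Medium estradiol was extracted with MTBE, dansyl-derivatized and quantified by HPLC-MS/MS; bidirectional fit versus DMSO.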
# [13] = CEETOX_H295R_ESTRONE: CeeTox H295R High-throughput Steroidogenesis Assay for Estrone (AID 2283441); details: actives raise or lower the signal;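 note: estrone secreted into medium measured by LC-MS/MS after dansyl derivatization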
# How it was run: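 H295R cells prestimulated 48 h with 10 uM forskolin, then exposed 48 h to chemicals in 0.1% DMSO final; estrone in medium extracted with MTBE, dansyl-derivatized, quantified by HPLC-MS/MS; bidirectional fitting versus DMSO, viability by MTT.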
# [14] = biological target: Peroxisome proliferator-activated receptor gamma (Homo sapiens) (UniProt P37231); assay: OT_PPARg_PPARgSRC1_1440: Odyssey Thera (OT) 24-hour Protein-Complementation Assay for Peroxisome Proliferator-activated Receptor Gamma/ SRC-1 Co-activator (AID 2283388; active = hit-call score of the fitted dose curve at least 0.9, where 1 is the maximum)
# How it was run: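 HEK293T cells transiently transfected with PPARg and SRC-1 fused via (Gly4Ser)2 linker to split Venus YFP fragments (IFP1/IFP2) were dosed 24 h; fixed, Draq5-stained, imaged at 488/635 nm; nuclear/cytoplasmic fluorescence ratio scored versus DMSO baseline, gain-of-signal.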
# Retinoic acid receptor RXR-alpha (Homo sapiens), sequence (P19793 whole entry, looked up, the tested form may be a part): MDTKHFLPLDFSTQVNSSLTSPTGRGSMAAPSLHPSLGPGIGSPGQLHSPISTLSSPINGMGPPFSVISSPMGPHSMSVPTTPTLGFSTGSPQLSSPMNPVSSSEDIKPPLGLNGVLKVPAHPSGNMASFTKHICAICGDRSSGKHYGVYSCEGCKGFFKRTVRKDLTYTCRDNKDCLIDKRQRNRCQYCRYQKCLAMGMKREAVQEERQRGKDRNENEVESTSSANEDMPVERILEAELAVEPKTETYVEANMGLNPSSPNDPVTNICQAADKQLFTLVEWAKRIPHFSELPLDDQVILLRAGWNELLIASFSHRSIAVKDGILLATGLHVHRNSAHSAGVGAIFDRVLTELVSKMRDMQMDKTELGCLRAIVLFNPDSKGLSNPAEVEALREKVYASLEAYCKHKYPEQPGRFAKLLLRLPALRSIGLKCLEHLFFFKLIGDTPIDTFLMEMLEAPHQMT
# Peroxisome proliferator-activated receptor gamma (Homo sapiens), sequence (P37231 whole entry, looked up, the tested form may be a part): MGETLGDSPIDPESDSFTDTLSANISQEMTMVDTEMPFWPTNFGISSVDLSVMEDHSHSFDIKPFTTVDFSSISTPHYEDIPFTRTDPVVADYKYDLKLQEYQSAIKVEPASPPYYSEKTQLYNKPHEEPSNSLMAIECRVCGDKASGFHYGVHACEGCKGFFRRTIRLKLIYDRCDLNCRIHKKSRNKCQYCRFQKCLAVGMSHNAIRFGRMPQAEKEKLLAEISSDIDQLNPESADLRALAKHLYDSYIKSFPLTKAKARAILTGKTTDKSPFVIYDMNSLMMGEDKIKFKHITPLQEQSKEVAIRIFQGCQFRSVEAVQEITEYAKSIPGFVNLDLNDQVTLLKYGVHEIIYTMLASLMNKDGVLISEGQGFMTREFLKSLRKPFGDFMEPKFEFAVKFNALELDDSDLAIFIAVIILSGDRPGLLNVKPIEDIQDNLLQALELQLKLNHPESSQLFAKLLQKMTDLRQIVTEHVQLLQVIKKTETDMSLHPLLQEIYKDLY
# Bile acid receptor (Homo sapiens), sequence (Q96RI1 whole entry, looked up, the tested form may be a part): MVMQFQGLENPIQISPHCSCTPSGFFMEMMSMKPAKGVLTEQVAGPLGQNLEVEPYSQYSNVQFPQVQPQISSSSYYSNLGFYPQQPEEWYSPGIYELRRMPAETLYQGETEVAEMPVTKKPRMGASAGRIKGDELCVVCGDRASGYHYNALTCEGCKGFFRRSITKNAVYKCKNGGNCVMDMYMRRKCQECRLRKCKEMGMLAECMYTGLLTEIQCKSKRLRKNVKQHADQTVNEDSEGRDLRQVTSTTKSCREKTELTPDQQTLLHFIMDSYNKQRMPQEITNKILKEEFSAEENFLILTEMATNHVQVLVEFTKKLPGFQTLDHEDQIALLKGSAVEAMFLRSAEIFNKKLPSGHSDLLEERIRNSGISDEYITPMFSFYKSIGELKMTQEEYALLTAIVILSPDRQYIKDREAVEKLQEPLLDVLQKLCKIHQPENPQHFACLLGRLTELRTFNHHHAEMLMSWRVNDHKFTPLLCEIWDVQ
smiles,measurement,setting,value
CC(C)(C#N)c1cc(Cn2cncn2)cc(C(C)(C)C#N)c1,outcome,[1],inactive
same,outcome,[2],inactive
same,outcome,[3],inactive
CCCCCCCCCCCCCCCCCC(=O)OCC(CC)CCCC (configuration not stated),outcome,[4],inactive
same,outcome,[2],inactive
same,outcome,[3],inactive
C=CC(C)(O)CCC=C(C)CCC=C(C)C (configuration not stated),AC50,[1],59400 nM (active)
same,outcome,[4],inactive
same,AC50,[2],50000 nM (active)
CC1(C)[C@H](C(=O)OCc2cccc(Oc3ccccc3)c2)[C@@H]1C=C(Cl)Cl,outcome,[5],inactive
same,outcome,[6],inactive
same,outcome,[7],inactive
same,outcome,[8],inactive
same,outcome,[9],inactive
same,outcome,[10],inactive
same,outcome,[11],inactive
Cc1ccc2n[nH]nc2c1,outcome,[5],inactive
same,outcome,[6],inactive
same,outcome,[7],inactive
same,outcome,[9],inactive
same,outcome,[10],inactive
same,outcome,[12],inactive
same,outcome,[13],inactive
same,outcome,[11],inactive
CCCC1CCC(=O)O1 (configuration not stated),outcome,[4],inactive
same,outcome,[3],inactive
O=C(O)Cc1cccc2ccccc12,outcome,[3],inactive
C#C[C@]1(O)CC[C@H]2[C@@H]3CCC4=Cc5oncc5C[C@]4(C)[C@H]3CC[C@@]21C,AC50,[5],5400 nM (active)
same,AC50,[6],360 nM (active)
same,AC50,[7],871 nM (active)
same,AC50,[9],3340 nM (active)
same,outcome,[10],inactive
same,AC50,[12],5570 nM (active)
same,AC50,[13],3420 nM (active)
same,AC50,[11],225 nM (active)
NCCCCCCN,outcome,[4],inactive
same,outcome,[3],inactive
O=C(O)CCCCCCCC(=O)O,outcome,[2],inactive
same,outcome,[3],inactive
O=C(Oc1ccccc1)c1ccc(O)cc1,outcome,[2],inactive
same,outcome,[3],inactive
COc1ccc(O)cc1,AC50,[2],44600 nM (active)
same,outcome,[3],inactive
same,outcome,[14],inactive
Cc1ccc(C(C)C)cc1O,outcome,[2],inactive
same,outcome,[3],inactive
same,outcome,[14],inactive
CSc1nc(NC2CC2)nc(NC(C)(C)C)n1,outcome,[4],inactive
same,outcome,[3],inactive
same,outcome,[14],inactive
same,outcome,[6],inactive
same,outcome,[7],inactive
same,outcome,[11],inactive
CC1CC(OC(=O)c2ccccc2O)CC(C)(C)C1 (configuration not stated),AC50,[4],92800 nM (active)
same,outcome,[3],inactive
same,outcome,[14],inactive
CCCCCCCCCCC(CO)CCCCCCCC (configuration not stated),outcome,[2],inactive
same,outcome,[3],inactive
same,outcome,[14],inactive
COc1cc2ncnc(Nc3cccc(Cl)c3)c2cc1OC,outcome,[5],inactive
same,outcome,[6],inactive
same,outcome,[7],inactive
same,outcome,[8],inactive
same,outcome,[9],inactive
same,AC50,[10],496 nM (active)
same,outcome,[12],inactive
same,outcome,[13],inactive
same,outcome,[11],inactive
CCCCC[Si](OCC)(OCC)OCC,outcome,[4],inactive
same,outcome,[3],inactive
same,outcome,[14],inactive
CC(C)C[C@H]1C(=O)N2CCC[C@H]2[C@]2(O)O[C@](NC(=O)[C@@H]3C=C4c5cccc6[nH]c(Br)c(c56)C[C@H]4N(C)C3)(C(C)C)C(=O)N12,outcome,[3],inactive
O=C(O)C[C@H](O)C[C@H](O)/C=C/c1c(C2CC2)nc2ccccc2c1-c1ccc(F)cc1,AC50,[5],62.5 nM (active)
same,AC50,[6],2.06 nM (active)
same,AC50,[7],58.2 nM (active)
same,AC50,[8],76.8 nM (active)
same,outcome,[9],inactive
same,AC50,[10],33.1 nM (active)
same,AC50,[11],23.3 nM (active)
Cc1cccc(C)c1C,outcome,[5],inactive
same,outcome,[6],inactive
same,outcome,[7],inactive
same,outcome,[9],inactive
same,outcome,[10],inactive
same,outcome,[11],inactive
O=C(Cl)c1cccc(C(=O)Cl)c1,outcome,[4],inactive
same,outcome,[3],inactive
CCCOCC(C)O (configuration not stated),outcome,[3],inactive
CC1(C)C(=O)N(Br)C(=O)N1Cl,outcome,[3],inactive
same,outcome,[14],inactive
Nc1cc([N+](=O)[O-])ccc1Cl,outcome,[5],inactive
same,outcome,[6],inactive
same,AC50,[7],39300 nM (active)
same,outcome,[8],inactive
same,outcome,[9],inactive
same,outcome,[10],inactive
same,outcome,[11],inactive
